CHX counter: counter-screen for Shiga toxin inhibitors: cycloheximide protein synthesis inhibition. max response, %. cell reporter, cycloheximide protein synthesis inhibition counterscreen. 12% of 300,000 active; in the data active = max response mostly above about 13%, no sharp cut-off; inactive = mostly below about 14%; also: read at 38.3 µM for the half of the compounds with a filed dose; 0% is about no effect
Marburg entry inh: inhibitors of Marburg virus binding or cell entry. AID 540276. Potency, µM (doses to about 37.8 µM), for inactives: at the top dose activity change, negative = inhibition, most hits filed as inhibitors. 1.8% of 300,000 active. Marburg virus pseudotyped entry inhibition, cell reporter; calls by dose curve; tested in HEK293 cells; also: potency is read from the fitted curve at half-maximal effect; % is scaled to controls: 0 for no effect and ±100 for the full control effect
Shiga inhibitor: Shiga toxin inhibition | Vero cells, Shiga toxin protein synthesis inhibition reporter | inhibition, % at 38.7 µM | 9.2% of 290,000 active; in the data active = inhibition mostly above about 28%, no sharp cut-off; inactive = mostly below about 43%; also: 0% is about no effect
Lassa entry inh: inhibitors of Lassa virus binding or cell entry. Lassa virus pseudotype entry inhibition, cell reporter. Potency, µM (doses to about 37.9 µM), inactives show top-dose activity change, negative = inhibition, usual class: inhibitors. 1.2% of 300,000 active; calls by dose curve; tested in HEK293 cells; also: potency is read from the fitted curve at half-maximal effect; % is scaled to controls: 0 for no effect and ±100 for the full control effect; nearly all actives have a fitted effect of over 50% in size
* hit, by the source's call; ? = inconclusive; nt = no result given; [ ] = dose if it differs, or a comment. Shown are actives, neighbours in structure and some others; about 12% of the full set was active somewhere.

SMILES	CHX counter	Marburg entry inh	Shiga inhibitor	Lassa entry inh
CC(C)[C@H](NC(=O)c1ccco1)C(=O)OCC(=O)NC12CC3CC(CC(C3)C1)C2	21.2*	6.3%	59.3*	6.6%
CNC(=O)Nc1ccc(C2SCCS2)cc1	17.3*	18.4%	27.1	-3.1%
N/C(=N\OC(=O)c1ccc(Br)cc1)c1ccccc1	66.4*	9.6%	144.0*	-15.1%
Cc1occc1C(=O)NCCCCc1ccccc1	23.4*	?	54.8*	16.4%
COCOc1c2c(c(OCOC)c3c(OCOC)cccc13)/C(=N/NS(C)(=O)=O)C1=C2CCCC1	nt	1.2%[14.2 µM]	nt	nt
Cc1cc(NC(=O)COC(=O)CNC(=O)c2cccs2)c([N+](=O)[O-])cc1C	nt	24.3%	nt	9.8%
O=c1[nH]c(-c2ccccn2)cc2ccccc12	36.4*	?	52.0*	?
CC(=NNC(=O)CSc1nc2ccccc2o1)c1ccco1	nt	9.7%	nt	0.8%

From PubChem BioAssay
